From PubChem
Sampled rows, rich in hits. Any-hit rate of the full collection: about 2.3%.
Nrf2 ARE act: qHTS of Nrf2 Activators; AREc32 ARE-luciferase reporter (MCF7-derived line), luminescence, 24 h; Potency, µM (series often up to 46.1 µM), actives largely listed as activators; 410,000 tested, 0.31% active; AID 624171, 2012; also: nearly all actives have a fitted effect of over 65% in size
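ARE activation measured as luciferase luminescence (Steady-Glo, 30 min RT) in AREc32_Fluc cells after 24 hr compound exposure at 37 deg C, 5% CO2; cells seeded overnight at 1000/well in OPTI-MEM, 5% FBS.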
Giardia kill: Small Molecules that selectively kill Giardia lamblia: qHTS. 340,000 tested, 0.15% active. AID 540267, 2011. activity change, % at 7.66 µM, hits read low. Giardia lamblia trophozoite viability; in the data active = activity change below about -80%; inconclusive = between about -30% and that limit;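 also: parasites exposed to compound for two days anaerobically before the ATP read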
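Media and compound were dispensed first, then trophozoites at 100 cells/well; plates sat 48 hrs at 37 deg C without oxygen before ATP luminescence reagent was added and read after 15-30 min at room temperature.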
mIDH1 inhibitor: qHTS for Inhibitors of mutant isocitrate dehydrogenase 1 (IDH1): qHTS | Isocitrate dehydrogenase [NADP] cytoplasmic (Homo sapiens), O75874 | IDH1-R132H enzyme, NADPH consumption, diaphorase/resazurin fluorescence | Potency, µM (series often up to 76.6 µM), hits mostly inhibitors | 390,000 tested, 0.093% active | AID 602179, 2012; also: nearly all actives have a fitted effect of over 65% in size
Target sequence (O75874 whole entry R132H, stated change not applied): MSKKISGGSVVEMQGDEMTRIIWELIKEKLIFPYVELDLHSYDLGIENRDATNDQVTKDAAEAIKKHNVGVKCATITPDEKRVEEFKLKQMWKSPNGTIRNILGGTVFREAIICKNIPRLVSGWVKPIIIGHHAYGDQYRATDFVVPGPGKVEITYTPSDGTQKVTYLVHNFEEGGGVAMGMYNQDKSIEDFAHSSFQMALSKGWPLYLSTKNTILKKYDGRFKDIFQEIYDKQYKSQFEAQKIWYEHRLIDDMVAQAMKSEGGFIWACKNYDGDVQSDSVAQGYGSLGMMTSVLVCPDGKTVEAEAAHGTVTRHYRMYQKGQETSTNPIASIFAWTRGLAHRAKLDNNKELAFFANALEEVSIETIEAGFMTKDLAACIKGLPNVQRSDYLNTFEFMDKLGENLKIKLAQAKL
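IDH1-R132H (0.5 ug/mL dispensed) in pH 7.5 Tris buffer was preincubated 30 min with compound, then given a substrate mix of 0.016 mM NADPH and 2 mM alpha-KG for 80 min at room temperature; remaining NADPH was read by diaphorase/resazurin fluorescence.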
A549 tox-1: Nrf2 qHTS screen for inhibitors: counterscreen for cytotoxicity; Potency, µM (series often up to 46 µM), usual class: inhibitors; AID 504648, 2011; A549 ARE-Fluc cells, CellTiter-Fluor viability, 18-24 h; 390,000 tested, 0.16% active
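Cytotoxicity counterscreen: CellTiter-Fluor fluorescence was measured in A549 ARE_Fluc cells after 18-24 h of compound exposure in a concentration series. The subsequent BugLite luminescent read reports ARE-luciferase activity.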
Apoferritin bind: qHTS Assay for Identification of Novel General Anesthetics; Ferritin light chain (Equus caballus), P02791; apoferritin/1-aminoanthracene competitive binding, fluorescence; Potency, µM (series often up to 77.5 µM), actives largely listed as inhibitors; 350,000 tested, 0.074% active; also: nearly all actives have a fitted effect of over 20% in size
Target sequence (P02791 2-175 limits assumed): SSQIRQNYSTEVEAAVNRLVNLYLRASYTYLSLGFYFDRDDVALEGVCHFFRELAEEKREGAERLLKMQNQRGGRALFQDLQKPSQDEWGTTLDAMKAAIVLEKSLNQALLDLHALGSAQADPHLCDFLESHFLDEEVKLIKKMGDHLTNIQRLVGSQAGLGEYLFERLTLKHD
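Steps: apoferritin (10 uM) was premixed with half-saturated 1-AMA in PBS, compounds were pin-transferred, plates stood 10 min at room temperature, fluorescence was read at 380/535 nm, and curves were fitted with a Hill equation.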
Nrf2 inh: Nrf2 qHTS screen for inhibitors; A549 ARE-Fluc reporter, luciferase luminescence, 18-24 h; Potency, µM (titrated, usually from 46 µM), hits mostly inhibitors; 360,000 tested, 2.1% active; also: nearly all actives have a fitted effect of over 60% in size
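Nrf2 activity is the BugLite luminescence, read 15 min after reagent at room temperature, following CellTiter-Fluor cytotoxicity readout (30 min, 37C). Compound titrations were applied for 18-24 h to 5000 A549 ARE_Fluc cells/well in 5% FBS OPTI-MEM.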
FLuc enzyme inh: Nrf2 qHTS screen for inhibitors: Purified Fluc Biochemical Counterscreen for Hit Validation. shares compounds with Nrf2 inh. purified firefly luciferase, luminescence inhibition. Potency, µM (top dose mostly 57.5 µM), actives largely listed as inhibitors. 1,400 tested, 4% active. AID 720522, 2013; also: nearly all actives have a fitted effect of over 65% in size
A549 tox-2: Nrf2 qHTS screen for inhibitors: A549 ARE-Fluc Cytotoxicity Counterscreen for Hit Validation; shares compounds with Nrf2 inh; A549 ARE-Fluc cells, cytotoxicity counterscreen; Potency, µM (highest dose often 46.1 µM), most hits filed as inhibitors; 1,400 tested, 2% active; AID 720523, 2013;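 also: cells exposed to compounds for 18 to 24 hours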
Nrf2 ARE inh: Nrf2 qHTS screen for inhibitors: Nrf2 A549 ARE-Fluc Confirmation Assay for Hit Validation. 1,400 tested, 74% active. A549 ARE-firefly luciferase reporter, luminescence. AID 720524, 2013. Potency, µM (highest dose often 46.1 µM), usual class: inhibitors. shares compounds with Nrf2 inh; also: nearly all actives have a fitted effect of over 65% in size
Numbers stand for hits; – = inactive; ? = inconclusive; · = not tested or not shown; [ ] = another dose, or the depositor's remark. Unless noted, calls follow the shape of the dose curve; as a rule, active = well fitted curve in the direction sought with a large enough effect; inconclusive = small, poorly fitted or top-dose-only effect, or another doubt; inactive = no such curve, though single readings can be large; an effect the other way counts as inactive or inconclusive.

SMILES	Nrf2 ARE act	Giardia kill	mIDH1 inhibitor	A549 tox-1	Apoferritin bind	Nrf2 inh	FLuc enzyme inh	A549 tox-2	Nrf2 ARE inh
COc1ccc(CCNC(=O)c2ccc(Cl)c(S(=O)(=O)N3CCCCCC3)c2)cc1	–	–	–	–	·	8.2µM	–	–	8.2µM
CCn1nc(C(=O)NNC(=O)c2ccc(OC(F)F)cc2)c2ccccc2c1=O	–	–	–	–	·	–	·	·	·
CCN(c1ccccc1)S(=O)(=O)c1ccc(C(=O)Nc2nnc(-c3ccco3)o2)cc1	–	–	–	–	–	5.2µM	–	–	5.2µM
COc1ccc(C(=O)N2CCCCC2c2cc(C(=O)NCc3cccnc3)no2)cc1 (stereo unspecified)	–	·	·	·	·	·	·	·	·
O=C(NCc1cccs1)c1nc2c(nnn2Cc2ccccc2Cl)c(=O)[nH]1	–	–	–	?	–	5.8µM	?	?	2.1µM
Cc1ccc(Oc2nnc(-c3cccs3)c3ccccc23)cc1	–	–	–	–	–	–	·	·	·
COc1ccc(OC)c(Nc2nc(N)nc(CCl)n2)c1	–	–	–	–	–	–	·	·	·
CC1CC2(C)C(=CC1=O)CCC1C2C(O)CC2(C)C1CCC2(O)C(=O)CO (stereo unspecified)	–	–	–	–	·	0.116µM	–	–	0.184µM
Cc1ccc(N=C2C(=O)Nc3ccccc32)cc1	–	–	–	–	–	–	·	·	·
Cn1nc(C(C)(C)C)cc1C(=O)NCc1cc(F)cc2c1OCOC2	–	–	–	–	–	?	–	–	3.7µM
CCCCNC(=O)C1(C)CCN1C(=O)c1cc2ccccc2s1 (stereo unspecified)	–	·	·	·	·	·	·	·	·
Nc1nc(=O)n(C2OC(CO)C(O)C2O)cc1F (stereo unspecified)	–	·	·	·	·	·	·	·	·
CC(C)(C)C(=O)N1CCN(c2nc3ccc(Cl)cc3s2)CC1	–	–	–	–	–	?	·	·	·
CC(C)(C)OC(=O)Cc1nnc(C(C(=O)OCc2ccccc2)c2ccccc2)o1 (stereo unspecified)	·	·	·	–	·	–	·	·	·
Cc1nc2c(C(=O)NCCc3ccc(Cl)cc3)cnn2c(C)c1Cc1ccc(F)cc1	–	·	–	–	–	·	·	·	·
CC(=O)NNC(=S)NC(=O)C(c1ccccc1)c1ccccc1	–	?	–	?	–	16µM	·	·	·
O=C(Cn1cnc2onc(-c3ccc(F)cc3)c2c1=O)Nc1cccc(C(F)(F)F)c1	–	·	–	–	–	23µM	·	·	·
Cc1cc(C(=O)COC(=O)c2ccc(N)c([N+](=O)[O-])c2)c(C)n1-c1ccc2c(c1)OCO2	–	–	–	–	–	5.8µM	–	–	?
Cc1ccc(NC(=S)N2CCN(Cc3ccc4c(c3)OCO4)CC2)c(C)c1	–	–	–	–	·	?	·	·	·
COc1ccc(OC)c(NC(=O)c2nc(SCc3ccccc3F)ncc2Cl)c1	–	·	–	–	–	–	·	·	·
CC(CNC(=O)c1cc2cc(S(=O)(=O)N3CCCCC3)ccc2n1C)c1ccccc1 (stereo unspecified)	–	·	–	–	–	·	·	·	·
CC(=O)OCC(=O)[C@@]1(O)CCC2C3CCC4=CC(=O)CC[C@]4(C)C3C(O)C[C@]21C (stereo partly specified)	·	·	·	·	–	·	·	·	·
CC1(C)N=C(N)N=C(N)N1CCCCc1ccccc1	–	–	–	–	·	0.82µM	–	–	1.2µM
CC(=O)OCC(=O)C1(O)CCC2C3CC(F)C4=CC(=O)CCC4(C)C3C(O)CC21C (stereo unspecified)	–	–	–	–	·	0.0651µM	–	–	0.0184µM
C[C@H]1C[C@H]2[C@@H]3CCC4=CC(=O)C=C[C@]4(C)[C@@]3(Cl)[C@@H](O)C[C@]2(C)[C@@]1(O)C(=O)CO	–	–	–	–	–	0.0146µM	–	–	0.0146µM
SMILES	Nrf2 ARE act	Giardia kill	mIDH1 inhibitor	A549 tox-1	Apoferritin bind	Nrf2 inh	FLuc enzyme inh	A549 tox-2	Nrf2 ARE inh
Cc1ccc(S(=O)(=O)N(C)Cc2ccc(C(=O)N/N=C/c3ccc(OC(F)F)cc3)cc2)cc1	–	–	–	–	–	5.8µM	–	–	6.5µM
CCCCn1c(SCC(=O)Nc2nnc(C(C)C)s2)nc2c1c(=O)n(C)c(=O)n2C	–	–	–	?	–	7.3µM	–	–	16µM
COc1ccc(CNC(=O)c2cccc(S(=O)(=O)N3CCCCC3)c2)cc1OC	–	–	–	–	·	5.2µM	–	–	5.8µM
Cc1nn(-c2ccc(N3CCOCC3)nn2)c(C)c1CCC(=O)Nc1ccc(F)cc1F	–	·	–	–	–	?	·	·	·
CC(=O)c1ccc(NC(=O)Cn2c3ncccc3c(=O)n2-c2ccc(C)cc2)cc1	–	·	–	–	–	?	·	·	·
O=C(Cn1cnc2ccccc21)Nc1cccc(S(=O)(=O)N2CCCC2)c1	–	–	–	–	·	5.8µM	–	–	9.2µM
O=C(CCCN1C(=O)/C(=C/c2ccccc2Cl)SC1=S)NNC(=O)c1ccc(Cl)cc1Cl	–	–	–	–	–	6.5µM	–	–	7.3µM
CCN(CC)S(=O)(=O)c1ccc(C)c(NC(=S)N2CCN(Cc3ccc4c(c3)OCO4)CC2)c1	–	–	–	–	–	6.5µM	–	–	10µM
O=C(OCc1cn([C@H]2CN(C(=O)c3cccs3)[C@@H](c3ccccc3)C[C@@H]2O)nn1)c1ccccc1	–	·	–	·	·	·	·	·	·
O=C(CN1C(=O)C2(SCC(=O)N2c2ccc(Cl)cc2)c2ccccc21)NCCc1ccccc1 (stereo unspecified)	–	·	–	–	?	–	·	·	·
Cn1c(=O)c2c(nc(Sc3ncccn3)n2Cc2ccccc2Cl)n(C)c1=O	–	–	–	–	–	?	·	·	·
Cc1cccc2sc(NNC(=O)c3ccc(S(=O)(=O)N4CCc5ccccc5C4)cc3)nc12	–	–	–	–	–	?	–	–	6.5µM
O=[N+]([O-])c1ccc(N/N=C/c2cn(-c3ccccc3)nc2-c2ccccc2)cc1	–	–	–	?	–	–	·	·	·
CC1(C)CC2CC(C)(CN2S(=O)(=O)c2ccc(C(=O)Nc3ccc(S(=O)(=O)N4CCOCC4)cc3)cc2)C1 (stereo unspecified)	–	–	–	?	–	1.5µM	–	–	4.1µM
COc1cc(F)c(S(=O)(=O)N2CCCN(S(=O)(=O)c3ccc(NC(C)=O)cc3)CC2)c(F)c1	·	·	·	–	·	?	·	·	·
